mHTT CaM bind – mHTT-calmodulin interaction abrogation; AlphaScreen His-mHTT/GST-CaM binding, luminescence; inhibition, % at 15 µM; 3.6% of 190,000 active; AID 1671202;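 note: 0% = both proteins with DMSO and 100% = one protein alone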
Pf apPOL inh – Pf-apPOL DNA polymerase inhibition; 0.25% of 210,000 active; AID 1794808; inhibition, % at 10 µM; Recombinant Pf-apPOL, molecular beacon fluorescence, 1.5 h
An asterisk follows results filed as active; nt = no result given; ! = not active in a repeat. Shown are actives, neighbours in structure and some others; about 3.5% of the full set was active somewhere. Cut-off read from the data, not from the text of the source: active = inhibition above about 50%; inactive = the rest.

SMILES | mHTT CaM bind | Pf apPOL inh
Clc1cc(Cl)cc(Nc2nc(-c3ccccc3)cs2)c1 | 96.4* | -5.0
CCOc1ccccc1C(=O)N1CCc2c(c(C(=O)NCc3ccc(F)cc3)nn2C)C1 | 73.3* | -7.3
COc1cc(S(=O)(=O)N2CCN(c3ccc(C)c(C)c3)CC2)c(OC)cc1Br | 59.3* | 0.9
O=C(NC1CCC(C(=O)O)CC1)c1ccccc1 (stereo not drawn) | 0.5 | -4.6
COc1ccc(NC(=O)c2cnn3c2NC(c2cccs2)CC3C(F)(F)F)cc1OC (stereo not drawn) | 29.0 | 0.5
CCCCC1(C)OC(=O)C(=Cc2ccc(N(CC)CC)cc2)C(=O)O1 (stereo not drawn) | 3.0 | 4.2
Cc1cc(C2CCCN2C(=O)Nc2ccc3c(c2)OCO3)on1 (stereo not drawn) | 0.5 | 2.4
COC(=O)c1cc(Nc2cccc(F)c2)c2cccc(F)c2n1 | -7.1 | 0.9
O=c1nc2s/c(=C\c3ccc(-c4cccc([N+](=O)[O-])c4)o3)c(=O)n2nc1-c1ccccc1 | 1.0 | -4.4
COc1cccc(C(=O)N2CCc3c(nc4cc(-c5ccccc5)[nH]n4c3=O)C2)c1OC | 65.9* | 4.6
O=C(C=CC1=Cc2ccccc2OC1)NC1CCCC1 | -20.3 | -10.8
CCN1CCCC1CNC(=O)c1cc2c(s1)CN(C1CC1)C2 (stereo not drawn) | 16.7 | -5.5
CC(C)S(=O)(=O)c1cccc(-c2nnc(NC(=O)c3ccc4c(c3)CCCC4)o2)c1 | 50.9* | -17.9
O=C(NC1CC1)c1ccc(OCC2CCCN(C(=O)C3CCCC3)C2)cc1 (stereo not drawn) | 16.6 | -0.5
Cn1c(COc2ccccc2)nn(CN2CCC3(CC2)OCCO3)c1=S | -8.1 | nt
Cc1cccc(CNc2ccc3cn[nH]c3c2)c1 | 60.4* | -4.4
Nc1c(-c2ccccc2Cl)c2cc(Br)ccc2[nH]c1=O | 79.0* | -7.5
NCCCCCCNc1nc2c(=O)[nH]cnc2n1C1OC(CO)C(O)C1O (stereo not drawn) | -4.5 | nt
Cn1c(=O)c2c(-c3ccccc3)n(-c3ccccc3O)cc2n(C)c1=O | 9.0 | -1.2
c1ccc(CN2CCN(Cc3ccccn3)CC2)nc1 | 3.0 | 10.8
Cc1cc2c(c(=O)[nH]1)C(=O)O/C2=C\c1cccs1 | 12.0 | -2.9
OC(CNCCOc1ccccc1)Cn1c2ccccc2c2ccccc21 (stereo not drawn) | 85.1* | nt
CCOC(CNC(=O)c1ccc2c(c1)ncn2-c1cc(Cl)ccc1OC)OCC | 53.0* | -4.2
CC(=O)Nc1nc2n(n1)C(c1ccccc1)C=C(c1ccccc1)N2 (stereo not drawn) | 13.0 | 14.6
COc1cccc(C2C=C(c3ccc(C)cc3)Nc3ncnn32)c1OC (stereo not drawn) | 31.0 | -1.5
SMILES | mHTT CaM bind | Pf apPOL inh
COc1ccc(OC)c(S(=O)(=O)n2nnc3cc(Cl)ccc32)c1 | 100.0* | -10.2
CCN(CC)c1ccc(C(Nc2ccccn2)c2ccc3cccnc3c2O)cc1 (stereo not drawn) | 100.0* | -1.0
Cc1[nH]c(C(=O)N2CCC(CC(=O)NCCCN3CCCC(C)C3)CC2)c(C)c1C (stereo not drawn) | 5.9 | -1.1
CCOC(=O)CC1(NC(=O)N2CC3CCCN3c3ccccc32)CCCCC1 (stereo not drawn) | 64.4* | -3.3
CN1CCN(C2C3CC4CC(C3)CC2C4)CC1 (stereo not drawn) | -3.1 | 2.1
O=C(c1cc(C2CC2)[nH]n1)N1CCc2nc3cc(-c4ccccc4Cl)[nH]n3c(=O)c2C1 | 59.1* | 25.9
Cc1c[n+](C)ccc1CC1C([N+](=O)[O-])=CNc2ncnn21 (stereo not drawn) | 6.0 | -1.8
O=C(CN1CCN(c2ccc(F)cc2)CC1)Nc1cccnc1Cl | 0.0 | 0.2
O=C(Nc1ccc(Cl)cc1Cl)c1cc2n(n1)C(C(F)(F)F)CC(c1cccs1)N2 (stereo not drawn) | 6.0 | -1.9
CCCCNC(=O)c1ccc2c(c1)ncn2-c1cc(OC)c(OC)c(OC)c1 | -1.0 | 27.5
O=S(=O)(c1cccs1)N1CCC(Nc2cccnc2)C1 (stereo not drawn) | -1.9 | -0.3
CCOC(=O)Cn1cnc2c(-c3ccc(Cl)cc3)csc2c1=O | -5.1 | -10.8
CCc1nnc(NC(=O)c2cc(OC)c(OC)c(OC)c2Br)s1 | 6.0 | 79.5*
O=C(c1cnccn1)N1CCc2c(nc(-c3ccccc3)[nH]c2=O)C1 | 0.2 | -8.2
Clc1ccc2c(c1)C1C=CCC1C(c1cccc3ccccc13)N2 (stereo not drawn) | 64.9* | nt
O=C(NCc1ccccn1)c1sc2ccccc2c1Cl | -3.3 | -0.4
O=C(Nc1ccc(F)cc1)c1cnc(-c2ccc(F)cc2)nc1-c1ccncc1 | 38.7 | 88.1*
N#Cc1c(N)nc(SCC(=O)NCc2ccccc2)c(C#N)c1-c1ccccc1Cl | 12.0 | -24.9
Cc1ccnc(Nc2nc(CC(=O)Nc3nnc(C)s3)cs2)c1 | 56.5* | 22.3
O=C(NCCCn1ccnc1)c1ccc(N2CCCCS2(=O)=O)cc1 | -5.9 | -3.5
CCOc1ccc2nc(SC3CC(=O)N(c4cccc(Cl)c4C)C3=O)sc2c1 (stereo not drawn) | 8.5 | -1.3
COc1cc(OC)cc(-n2nc(C(=O)N3CCCC(C)C3)c3ccccc3c2=O)c1 (stereo not drawn) | 12.0 | 4.7
O=C(O)c1ccc([N+](=O)[O-])c2c1NC(c1ccc([N+](=O)[O-])cc1)C1CC=CC21 (stereo not drawn) | 37.0 | -2.3
N#CC(c1ccccc1O)N1N=C(c2ccccc2)CC1c1ccccc1 (stereo not drawn) | 92.0* | -5.5
COc1cc(OC)cc(C(=O)N2C(C)CCCC2C)c1 (stereo not drawn) | -5.2 | -3.3
SMILES | mHTT CaM bind | Pf apPOL inh
O=C(NC1CC(O)C(CO)C1)c1cnccn1 (stereo not drawn) | 4.1 | 0.3
COc1ccc(N2CC(C(=O)Nc3ccccc3F)CC2=O)cc1 (stereo not drawn) | -7.4 | -0.8
Cc1sc2cc(C(=O)N3CCN(C)CC3)[nH]c2c1CN1CCOCC1 | 6.6 | -2.5
COc1ccccc1C(NC(C)=O)c1cc(Cl)c2cccnc2c1O (stereo not drawn) | 71.0* | 6.6
O=C1C(=O)N(CN2CCN(CCO)CC2)c2ccccc21 | 5.0 | 1.5
CSc1ccc(NC(=O)N2CCc3c(c(-c4nc(C)no4)nn3C)C2)cc1 | 36.1 | -2.0
COc1ccc(-c2ncccc2CNC(=O)C2CCCCC2)cc1 | -5.5 | -7.8
COc1cc(/C=C(\C#N)c2[nH]nc(N)c2C#N)ccc1O | 53.7*! | 10.0
Cc1nc2cc(N3CC(C(=O)NCc4ccc(Br)cc4)CC3=O)ccc2o1 (stereo not drawn) | 5.0 | -0.4
COc1ccc(CC(=O)N2CCCC2c2nc(-c3ccccc3C)no2)cc1Cl (stereo not drawn) | -6.8 | -5.2
Cc1ccc(-c2csc(N3N=C(c4ccc([N+](=O)[O-])cc4)CC3=O)n2)cc1 | 53.0* | 0.1
Cc1[nH]c2ccccc2c1C(Nc1nccs1)c1ccc2c(c1)OCO2 (stereo not drawn) | 83.0* | 7.3
COc1ccc(CN(CCC2(C(C)C)CCOC(C)(C)C2)C(C)=O)cc1OC (stereo not drawn) | 15.0 | 0.1
O=S(=O)(NC1CCCCC1)c1ccc2[nH]c3c(c2c1)CCCC3 | 86.7* | -4.9
CN(Cc1ccccc1)S(=O)(=O)c1cc(C(=O)Nc2ccc(F)c(F)c2)ccc1F | -1.0 | 27.2
C=CCn1c(=O)c2c(ncn2Cc2ccccc2F)n(-c2ccc(F)cc2)c1=O | 0.8 | -2.7
O=C(Nc1ccccc1C(F)(F)F)C1CC2CCCC(C1)C2=O (stereo not drawn) | -2.0 | -1.3
Cc1ccc(NC(=O)N2CCC(N3CCN(Cc4ccccc4)C3=O)CC2)cc1C | -3.5 | -5.6

Assay outcomes from PubChem.
